# Source: PubChem (National Center for Advancing Translational Sciences (NCATS))
# DT40 TDP1 no CPT – qHTS for Inhibitors of human tyrosyl-DNA phosphodiesterase 1 (TDP1): qHTS in cells in absence of CPT. AID 686978, 2013. Potency, µM (titrated, usually from 46.2 µM), without a hit: at the highest dose activity change, negative = growth inhibition, hits mostly inhibitors. DT40 Tdp1-/- hTDP1 cells, no CPT, ATP luminescence, 48 h. 420,000 tested, 15% active; also: potency is read from the fitted curve at half-maximal effect; nearly all actives have a fitted effect of over 55% in size
#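 Camptothecin absent (DMSO only). Human TDP1-complemented DT40 knockout cells, 400 cells/well, 37 °C for minimum 48 hr; ATP measured via CellTiter-Glo, 30 min dark incubation, luminescence.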
# HT1080NT lethal – kills 2HG-producing HT-1080-NT fibrosarcoma cells | HT-1080-NT fibrosarcoma viability, CellTiter-Glo ATP luminescence, 48 h | Potency, µM (highest dose often 46.1 µM), without a hit: top-dose activity, negative = less viability, usual class: cytotoxic | 360,000 tested, 1.6% active;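 also: NT is the 2HG producing partner of a matched IDH1 knockdown line; potency is read from the fitted curve at half-maximal effect; 0% = DMSO-treated cells and -100% = media-only wells without cells; nearly all actives have a fitted effect of over 55% in size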
#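 Viability of the 2HG-overproducing fibrosarcoma line after 48 hours of compound exposure at 37 degrees C was determined by luminescence with CellTiter-Glo, and concentration-effect curves were then fitted and categorized.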
# TDP1 cell CPT – growth inhibition of DT40 Tdp1-/-;hTDP1 cells with camptothecin (screen for TDP1 inhibitors) | chicken DT40 Tdp1-/-;hTDP1 cells + 20 nM CPT, ATP luminescence, 48 h | Potency, µM (highest dose often 46.2 µM), for the others: at the highest dose activity change, negative = growth inhibition, usual class: inhibitors | 420,000 tested, 12% active; also: potency is read from the fitted curve at half-maximal effect; nearly all actives have a fitted effect of over 55% in size
#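 Cell growth measured by CellTiter-Glo luminescence after a minimum 48 h, 37 C compound exposure with 20 nM CPT in Tdp1-knockout DT40 cells stably expressing hTDP1, seeded 400/well; qHTS titration format.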
# IL-1B inflam inh – inhibitors of inflammasome signaling (IL-1 beta secretion) | THP-1 LPS/ATP IL-1B secretion, AlphaLISA, 16 h; active compounds read low | 360,000 tested, 4.7% active | activity change, % at 57.5 µM; in the data active = activity change below about -50%; inconclusive = mostly about -30% to -49%
#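 Secreted IL-1B measured by AlphaLISA bead assay after 16 h compound exposure of THP-1 cells; compounds (final up to 57.5 uM) added 1 h before LPS (250 ng/mL) and ATP (1.25 mM) stimulation; lower signal means less secretion.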
# HT1080 IDH1KD tx – toxicity to HT-1080 IDH1 knockdown cells (counter line); HT-1080 IDH1 knockdown viability, ATP luminescence, 48 h; Potency, µM (top dose mostly 46.1 µM), inactives show at the highest dose activity, negative = toxicity, hits mostly cytotoxic; 360,000 tested, 2% active; AID 686971;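 also: potency is read from the fitted curve at half-maximal effect; 0% = DMSO wells and -100% = cell-free medium wells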
#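 Using the IDH1-knockdown HT-1080 line run in the same batch and compound series as the NT line, viability after 48 h at 37 °C was determined by CellTiter-Glo luminescence and expressed as % activity.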
# Starred values were filed as active, the others as inactive; ? = inconclusive; . = not tested or not shown. An excerpt weighted towards active compounds, which were near 19% of everything screened. Unless noted, calls follow the shape of the dose curve; as a rule, active = well fitted curve in the direction sought with a large enough effect; inconclusive = small, poorly fitted or top-dose-only effect, or another doubt; inactive = no such curve, though single readings can be large; an effect the other way counts as inactive or inconclusive. Unless noted, % is scaled to controls: 0 for no effect and ±100 for the full control effect.
SMILES,DT40 TDP1 no CPT,HT1080NT lethal,TDP1 cell CPT,IL-1B inflam inh,HT1080 IDH1KD tx
COc1cc2c(cc1OC)C1=NC(=O)CN1C(SCc1ccc(C)cc1)=N2,2.6µM*,-3%,6.5µM*,10,0%
CC(C)(CO)CN1CCC(n2nccc2NC(=O)C2CCCC2)CC1,-7%,6%,0%,6,7%
Cc1ccc(CC(=O)Nc2c(C(=O)N3CCN(c4ccccc4F)CC3)oc3ccccc23)cc1,18µM*,.,?,.,.
Cc1cc(/C=C(/C#N)c2nc3ccccc3[nH]2)c(C)n1-c1cc(C(=O)O)cc(C(=O)O)c1,-5%,-1%,27%,18,-4%
Cc1ccnc2ccccc12,-2%,.,2%,.,.
CCc1ccc2occ(CC(=O)Nc3ccc(C)c(C)c3)c2c1,13µM*,.,?,.,.
COc1cc(C(=O)N/N=C/c2cc([N+](=O)[O-])cs2)cc(OC)c1OC,1µM*,2.9µM*,0.82µM*,22,1.5µM*
CN(C)CCSc1nc2cc(S(=O)(=O)N3CCCCC3)ccc2o1,?,-2%,-10%,-16,-1%
Cc1ccc(-c2c3c(nc4sc(C(N)=O)c(N)c24)CCCC3)o1,-24%,-2%,-5%,-25,-8%
CC(=O)Nc1ccc(SCCN2CC[C@@H](C(C)(C)C)CCC2=O)cc1,13µM*,1%,?,-18,9%
Cn1c(=O)c2c(ncn2CC(=O)OCC(=O)Nc2cc(Cl)ccc2Cl)n(C)c1=O,-10%,5%,-1%,0,11%
CCOC(=O)C(=Cc1ccc2c(c1)OCO2)c1ccccc1,?,-8%,-6%,-6,-6%
CNC(=S)NNC(=O)c1sc(-c2cc(C)on2)nc1C,-5%,4%,3%,45,-21%
Cc1ccccc1-n1c(SCC(=O)NC2CCS(=O)(=O)C2)nc2ccccc2c1=O (configuration not stated),?,2%,?,-6,-1%
N#CCCn1ncn(-c2ccccc2)c1=S,-18%,13%,11%,5,13%
CCc1cccc(NS(=O)(=O)c2ccc3c(c2)N(C)CCO3)c1,?,-16%,13µM*,0,?
COc1ccc(Nc2c(CCc3ccccc3)nc3nc(C)cc(C)n23)cc1,13µM*,?,18µM*,-8,?
CN(CCC1CCOCC1)C(=O)C1CCC(=O)N(CCc2ccccc2)C1 (configuration not stated),8%,0%,11%,8,-1%
COc1ccccc1N1CCN(C(=O)CSc2ncnc3scc(-c4ccccc4)c23)CC1,16µM*,-8%,?,-16,-14%
O=C1COc2ccc(-c3csc(NCC4CCCO4)n3)cc2N1 (configuration not stated),-24%,-1%,?,-22,-4%
CCc1nc2c(OCc3ccc(F)cc3)cccn2c1N(C)C(=O)CC(C)C,?,2%,?,-1,-3%
COc1ccccc1CNS(=O)(=O)c1c(C(=O)N2CCCCCC2)c(C)n(C)c1C,17%,4%,-15%,-7,17%
COc1ccc(C)c2sc(=NC(=O)c3cccc(N4C(=O)CCC4=O)c3)n(C)c12,3%,-2%,-12%,46,-8%
CCOc1ccccc1NC(=O)c1nc(S(=O)(=O)Cc2cccc(C)c2)ncc1Cl,0.65µM*,1%,1.2µM*,0,-4%
